From PubChem BioAssay
Most compounds without a hit are left out; they make up all but 2.1% or so of the library.
GRP78 ERSR act: induces the endoplasmic reticulum stress response in human glioma cells; actives 0.02% (n = 420,000); AID 602332; Potency, µM, actives largely listed as activators; U87-MG GRP78 promoter luciferase reporter, 16 h; further: series mostly up to about 76 µM; nearly all actives have a fitted effect of over 35% in size
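ERSR induction read as luciferase luminescence (Bright-Glo, 10 min at room temperature) in stably transfected human U87-MG glioma cells exposed to compounds for 16 h, using GRP78 as sensor.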
Abeta yeast res: A-beta toxicity reversal in yeast; yeast expressing A-beta42, growth rescue, OD600, 48 h; response scale: 0% DMSO, 100% iron-clioquinol control; Potency, µM (top dose mostly 46.1 µM), actives largely listed as activators; actives 0.063% (n = 410,000); further: nearly all actives have a fitted effect of over 55% in size
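Yeast growth medium received pinned compounds, then yeast cells expressing toxic A-beta were added; plates incubated at 30 C for 48 hr. Growth read as absorbance at 600 nm, normalized to DMSO and equimolar FeCl3 plus clioquinol controls.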
Mito fusion act: mitochondrial division inhibition or fusion activation; S. cerevisiae fusion-defective mutant growth rescue, CellTiterGlo 48 h; Potency, µM (highest dose often 46.1 µM), hits mostly activators; actives 0.23% (n = 320,000); AID 485298; further: nearly all actives have a fitted effect of over 45% in size
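S. cerevisiae fusion-defective temperature-sensitive mutants (e.g. fzo1-1, mgm1-5) grown 48 h at 37C in YPEG (ethanol/glycerol non-fermentable) medium with 23 nl compound per well; growth rescue read as CellTiterGlo luminescence.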
aSyn rescue: alpha-synuclein toxicity inhibition in yeast | Yeast expressing alpha-synuclein, growth rescue, BacTiter-Glo, 24 h | Potency, µM (highest dose often 46.1 µM), most hits filed as activators | actives 0.14% (n = 370,000); further: nearly all actives have a fitted effect of over 65% in size
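Galactose-induced alpha-syn yeast (OD600=0.02, raffinose-pregrown) + pinned cpd, 24 hr, 30 deg C; growth by BacTiter-Glo luminescence. Growth restoration scores as activation.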
A-T KAP1 phos: candidate therapy for ataxia-telangiectasia. F2112 A-T fibroblasts, KAP-1 phosphorylation AlphaLISA; neocarzinostatin DNA damage 30 min before lysis. Potency, µM (top dose mostly 57.5 µM), actives largely listed as activators. actives 0.19% (n = 320,000); further: nearly all actives have a fitted effect of over 45% in size
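hTERT-immortalized A-T patient fibroblasts (F2112), 500 cells/well in OPTI-MEM, 1% FBS, got compounds for 60 min, then NCS for 30 min at 37C. Lysates were then assayed for phospho-KAP-1 by AlphaLISA (anti-pKAP1 donor, anti-KAP1 acceptor beads), 6 hr at 25C.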
TDP-43 yeast inh: inhibitors of TDP-43 toxicity in yeast; TDP-43 expressing yeast growth rescue, BacTiter-Glo, 24 h; Potency, µM (highest dose often 46.1 µM), hits mostly activators; actives 1.8% (n = 410,000); AID 652104; further: nearly all actives have a fitted effect of over 50% in size
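Galactose-induced TDP-43 yeast, OD600=0.02, compound pinned; 24 hr, 30 deg C; BacTiter-Glo luminescence for growth. Inhibitors of TDP-43 toxicity read as activators.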
Numbers stand for hits. The call rests on the fitted dose curve; in most records, active means well fitted curve in the direction sought with a large enough effect; inconclusive means small, poorly fitted or top-dose-only effect, or another doubt; inactive means no such curve, though single readings can be large; an effect the other way counts as inactive or inconclusive.

What do the screens show for `COc1cccc(-c2nc(CCl)cs2)c1OC`?
GRP78 ERSR act: inactive; Abeta yeast res: inactive; Mito fusion act: inactive; aSyn rescue: inactive; A-T KAP1 phos: inactive; TDP-43 yeast inh: 14.1µM

How did COc1ccc(-c2nc3c4ccccc4ccn3c2Cc2ccccc2C(F)(F)F)cc1OC do in these assays?
GRP78 ERSR act: inactive; Abeta yeast res: inactive; aSyn rescue: inactive; TDP-43 yeast inh: 20µM

How did O=c1c(-c2cccs2)nc2cncnc2n1Cc1ccccc1 do in these assays?
GRP78 ERSR act: inactive

How did Cc1cccc(N2C(=O)C(Oc3ccc(Cl)cc3Cl)C2C=O)c1C (stereo unspecified) do in these assays?
GRP78 ERSR act: inactive; Abeta yeast res: inactive; Mito fusion act: inactive; aSyn rescue: inactive; A-T KAP1 phos: inactive; TDP-43 yeast inh: 16µM

Results for COc1cc(/C=C/C(=O)O[C@H]2CC[C@]34C[C@]35CC[C@]3(C)[C@@H]([C@H](C)CCC=C(C)C)CC[C@@]3(C)C5CCC4C2(C)C)ccc1O (stereo partly specified) ?
GRP78 ERSR act: inactive

Results for COc1ccc(N=Nc2c(C)n[nH]c2C)cc1 ?
GRP78 ERSR act: inactive; Abeta yeast res: inactive; Mito fusion act: inactive; aSyn rescue: inactive; A-T KAP1 phos: inactive; TDP-43 yeast inh: inactive

Results for CCCc1cc(C(=O)Nc2ccc(C(=O)c3ccc(F)cc3)cc2)n(C)n1 ?
GRP78 ERSR act: inactive; Abeta yeast res: inactive; Mito fusion act: inactive; aSyn rescue: inactive; A-T KAP1 phos: inactive; TDP-43 yeast inh: inconclusive

Results for Cc1ccc(-c2cc(C(F)(F)F)c(C#N)c(SCC(=O)O)n2)cc1 ?
GRP78 ERSR act: inactive; Abeta yeast res: inactive; Mito fusion act: inactive; aSyn rescue: inactive; A-T KAP1 phos: inactive; TDP-43 yeast inh: inactive

How did CC#CCCCC(=O)Nc1cc(OC)nc(OC)n1 do in these assays?
GRP78 ERSR act: inactive; Abeta yeast res: inactive; Mito fusion act: inactive; aSyn rescue: inactive; A-T KAP1 phos: inactive; TDP-43 yeast inh: 14µM

What do the screens show for `Cc1nc(N2CCCCC2)sc1C(=O)c1ccc(SCCO)c([N+](=O)[O-])c1`?
GRP78 ERSR act: inactive; Abeta yeast res: inactive; Mito fusion act: inactive; aSyn rescue: inactive; A-T KAP1 phos: inactive; TDP-43 yeast inh: 35.5µM

What do the screens show for `COc1ccccc1N(CC(O)COc1c(C)cc(C)cc1C)S(=O)(=O)c1ccccc1` (stereo unspecified)?
GRP78 ERSR act: inactive; Abeta yeast res: inactive; Mito fusion act: inactive; aSyn rescue: inactive; A-T KAP1 phos: inactive; TDP-43 yeast inh: 18µM

Results for COc1ccc(-c2ccccc2)cc1NC(=O)C1(C)CCN1C(=O)C(C)C (stereo unspecified) ?
GRP78 ERSR act: inactive; Abeta yeast res: inactive; aSyn rescue: inactive; TDP-43 yeast inh: 35µM

How did CCSc1nnc(NC(=O)c2ccccc2C)s1 do in these assays?
GRP78 ERSR act: inactive; Abeta yeast res: inactive; Mito fusion act: inconclusive; aSyn rescue: inactive; A-T KAP1 phos: inactive; TDP-43 yeast inh: 11µM

What do the screens show for `CCn1ncc(Br)c1C(=O)Nc1sc2c(c1C(N)=O)CCC2`?
GRP78 ERSR act: inactive; Abeta yeast res: inactive; Mito fusion act: 20µM; aSyn rescue: inactive; A-T KAP1 phos: inactive; TDP-43 yeast inh: inactive

How did CCc1ccc(CNC(=O)CCCn2c(=O)c3cccn3c3cccnc32)cc1 do in these assays?
GRP78 ERSR act: inactive; Abeta yeast res: inactive; Mito fusion act: 11µM; aSyn rescue: inactive; A-T KAP1 phos: inactive; TDP-43 yeast inh: inactive

How did FC(F)(F)c1ccc(-c2noc(-c3ccccc3Br)n2)cc1 do in these assays?
GRP78 ERSR act: inactive; Abeta yeast res: inactive; TDP-43 yeast inh: inactive

How did COc1cc2c(NC3CCN(C)CC3)nc(N3CCCN(C)CC3)nc2cc1OCc1ccccc1 do in these assays?
aSyn rescue: inactive

Results for CCc1cccc(NC(=O)C2CCCN(c3cnccn3)C2)c1 (stereo unspecified) ?
GRP78 ERSR act: inactive; Mito fusion act: inactive; aSyn rescue: inactive; A-T KAP1 phos: inactive; TDP-43 yeast inh: inconclusive

Results for COc1cc2c(c(OC)c1OC)-c1c(cc3c(c1OC)OCO3)CC(C)C(C)(O)C2 (stereo unspecified) ?
GRP78 ERSR act: inactive

What do the screens show for `COC(=O)CNc1cc(S(=O)(=O)N2CCCCC2)ccc1Oc1ccc(C(=O)OC)cc1`?
GRP78 ERSR act: inactive; Abeta yeast res: inactive; Mito fusion act: inactive; aSyn rescue: inconclusive; A-T KAP1 phos: inactive; TDP-43 yeast inh: inactive

Results for O=C(CSc1nc2ccccc2o1)Nc1nc(-c2ccccc2)cs1 ?
GRP78 ERSR act: inactive; Abeta yeast res: inactive; Mito fusion act: 16µM; aSyn rescue: inactive; A-T KAP1 phos: inactive; TDP-43 yeast inh: inactive

What do the screens show for `C[C@@H]1CN(Cc2ccc3c(c2)CN(Cc2coc4ccccc4c2=O)CCO3)C[C@H](C)O1`?
GRP78 ERSR act: inactive

What do the screens show for `COc1ccc(C(=O)CCC(=O)Nc2cc(C)ccc2C)cc1`?
GRP78 ERSR act: inactive; Abeta yeast res: inactive; TDP-43 yeast inh: 11µM

What do the screens show for `Cc1ccc(S(=O)(=O)NC(=S)NC2CCCCC2)cc1`?
GRP78 ERSR act: inactive; Abeta yeast res: inactive; Mito fusion act: inactive; aSyn rescue: inactive; A-T KAP1 phos: inactive; TDP-43 yeast inh: 15.8µM

What do the screens show for `Cc1c(C(=O)N2CCN(c3cccc(Cl)c3)CC2)cccc1[N+](=O)[O-]`?
GRP78 ERSR act: inactive; Abeta yeast res: inconclusive; Mito fusion act: inactive; aSyn rescue: inactive; A-T KAP1 phos: inactive; TDP-43 yeast inh: 22µM

How did CCc1ccccc1NC(=O)c1cnn(-c2ccccc2)c1C do in these assays?
GRP78 ERSR act: inactive; Abeta yeast res: inactive; Mito fusion act: inactive; aSyn rescue: inactive; A-T KAP1 phos: inactive; TDP-43 yeast inh: 14µM

Results for CCN(CC)c1ccc(/C=C/c2ccncc2)cc1 ?
GRP78 ERSR act: inactive

How did CC1(C(=O)Nc2cccc(C#N)c2)CCN1C(=O)c1ccccc1CCc1ccccc1 (stereo unspecified) do in these assays?
GRP78 ERSR act: inactive; Abeta yeast res: inactive; aSyn rescue: inactive; TDP-43 yeast inh: inconclusive

What do the screens show for `Cc1ccn2c(Nc3ccc(C(C)C)cc3)c(-c3cccs3)nc2c1`?
GRP78 ERSR act: inactive; Abeta yeast res: inactive; TDP-43 yeast inh: inactive

What do the screens show for `CC(C)C[C@H](N)c1nnc(SCC(=O)Nc2ccc(Br)cc2)o1`?
GRP78 ERSR act: inactive; Abeta yeast res: inactive; Mito fusion act: inactive; aSyn rescue: inactive; A-T KAP1 phos: inactive; TDP-43 yeast inh: inactive

Results for CC(=O)c1cccc(NC(=O)COC(=O)c2ccccc2OCc2cccc(Br)c2)c1 ?
aSyn rescue: inactive

Results for O=C(Cn1cc(S(=O)(=O)Cc2ccc(F)cc2)c2ccccc21)NCc1ccccc1 ?
GRP78 ERSR act: inactive; Abeta yeast res: inactive; TDP-43 yeast inh: inactive
